Measurements as given in PubChem BioAssay (NCATS).
Several values for one entry are separate records, joined by “and”; a condition that tells them apart may be missing. Identical values can stand only once. Records with an inconclusive call do not appear. Activity calls are given as the source filed them. Unless noted, the call rests on the fitted dose curve; in most records, active means well fitted curve in the direction sought with a large enough effect; inconclusive means small, poorly fitted or top-dose-only effect, or another doubt; inactive means no such curve, though single readings can be large; an effect the other way counts as inactive or inconclusive.

Key:
[1] = biological target: ATP-dependent 6-phosphofructokinase (Trypanosoma brucei brucei) (UniProt O15648); assay: qHTS Assay to Find Inhibitors of T. brucei phosphofructokinase: hit validation (AID 492961);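 further: luminescence reports ADP formed as PFK phosphorylates fructose-6-phosphate with ATP; on the % scale 0 is the no-effect control and ±100 the full control effect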
Sequence of ATP-dependent 6-phosphofructokinase (Trypanosoma brucei brucei) (O15648 whole entry, looked up): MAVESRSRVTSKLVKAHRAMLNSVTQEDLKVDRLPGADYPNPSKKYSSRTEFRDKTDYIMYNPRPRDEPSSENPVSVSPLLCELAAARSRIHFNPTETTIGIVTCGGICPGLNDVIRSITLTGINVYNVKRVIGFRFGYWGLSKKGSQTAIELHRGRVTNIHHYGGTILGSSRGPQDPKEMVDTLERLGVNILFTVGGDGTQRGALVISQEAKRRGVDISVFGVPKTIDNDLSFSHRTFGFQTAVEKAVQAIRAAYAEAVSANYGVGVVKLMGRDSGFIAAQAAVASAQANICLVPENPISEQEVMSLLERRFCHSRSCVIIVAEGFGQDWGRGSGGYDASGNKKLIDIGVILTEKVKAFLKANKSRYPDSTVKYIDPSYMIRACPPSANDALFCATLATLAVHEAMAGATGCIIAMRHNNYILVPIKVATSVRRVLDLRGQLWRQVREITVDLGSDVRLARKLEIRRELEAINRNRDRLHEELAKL
How it was run: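 PFK 1.25 nM, F6P 0.5 mM, ATP 0.1 mM, MgCl2 5 mM, 0.1 M TEA pH 8.0, Tween20 0.01%, BSA 0.1%; 45 min RT. ADP-Glo two-step detection, luminescence. qHTS titration; curve fitting with curve-class categorization.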

[2] = biological target: Luciferin 4-monooxygenase (Photinus pyralis) (UniProt P08659); assay: Biochemical firefly luciferase enzyme assay for NPC (AID 624030);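 further: purified P. pyralis luciferase at 10 nM with luciferin and ATP substrate; 0% = DMSO and -100% = full luciferase inhibition by PTC124 control; nearly all actives have a fitted effect of over 70% in size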
Sequence of Luciferin 4-monooxygenase (Photinus pyralis) (P08659 whole entry, looked up): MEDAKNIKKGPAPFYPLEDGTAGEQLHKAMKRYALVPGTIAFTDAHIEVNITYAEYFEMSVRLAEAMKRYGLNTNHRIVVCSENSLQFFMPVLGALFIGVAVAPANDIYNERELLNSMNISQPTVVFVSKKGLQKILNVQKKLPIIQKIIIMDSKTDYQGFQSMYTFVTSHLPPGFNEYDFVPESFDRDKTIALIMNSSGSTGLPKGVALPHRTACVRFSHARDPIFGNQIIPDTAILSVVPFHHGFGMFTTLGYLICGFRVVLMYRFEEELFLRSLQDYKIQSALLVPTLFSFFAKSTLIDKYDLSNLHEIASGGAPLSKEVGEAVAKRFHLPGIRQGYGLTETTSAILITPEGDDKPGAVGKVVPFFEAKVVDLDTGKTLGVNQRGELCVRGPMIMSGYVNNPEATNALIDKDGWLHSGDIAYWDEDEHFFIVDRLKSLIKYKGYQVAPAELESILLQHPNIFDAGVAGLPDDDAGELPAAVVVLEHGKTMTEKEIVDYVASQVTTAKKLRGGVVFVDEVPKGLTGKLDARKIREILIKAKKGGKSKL
How it was run: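 Counter-screen for direct inhibition of the luciferase enzyme by approved-drug library compounds, run at 10 nM enzyme in 50 mM Tris acetate (final). Luminescence was read within 5 min of enzyme-buffer addition and normalized to PTC124 versus DMSO (0%).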

[3] = S16 Schwann cell PMP22 intronic element beta-lactamase assay (AID 624044; calls by dose curve;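 further: 0% = DMSO and -100% = potassium clavulanate positive control; nearly all actives have a fitted effect of over 15% in size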)
How it was run: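 Rat S16 Schwann cells with beta-Lac driven by a PMP22 intronic element, compound-treated 24 h at 37 °C. LiveBLAzer FRET B/G read: 460 nm normalized to potassium clavulanate vs DMSO; 535 nm FRET as viability; concentration-effect curves classified.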

[4] = Primary qHTS for inhibitors of nuclear receptor binding SET domain protein 2 (NSD2) in an isogenic RCH-ACV NSD2 p.E1099K mutant (9B) (AID 1645876); further: potency means the concentration at half of the fitted maximal effect; nearly all actives have a fitted effect of over 70% in size
[5] = Primary qHTS for inhibitors of nuclear receptor binding SET domain protein 2 (NSD2) in an RCH-ACV wild type WT cells (2C) (AID 1645877); further: potency means the concentration at half of the fitted maximal effect; nearly all actives have a fitted effect of over 70% in size
[6] = biological target: Glutathione peroxidase 1 (Homo sapiens) (UniProt P07203); assay: Primary qHTS Assay for Inhibitors of Recombinant Selenoprotein Glutathione Peroxidase 1 (GPX1) (AID 1845191); further: nearly all actives have a fitted effect of over 65% in size; on activity, negative = inhibition: on the % scale 0 is the no-effect control and ±100 the full control effect
Sequence of Glutathione peroxidase 1 (Homo sapiens) (P07203 whole entry, looked up): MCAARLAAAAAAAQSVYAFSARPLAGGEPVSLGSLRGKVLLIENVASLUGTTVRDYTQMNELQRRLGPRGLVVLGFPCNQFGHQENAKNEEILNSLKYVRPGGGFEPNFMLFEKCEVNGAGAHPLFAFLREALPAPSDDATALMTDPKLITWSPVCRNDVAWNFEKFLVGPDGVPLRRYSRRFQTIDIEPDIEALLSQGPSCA
How it was run: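 Recombinant GPX1 (10 nM final) was preincubated with compound for 30 min at room temperature, then reacted with 1 mM GSH, 0.5 mM CHP, 0.5 mM NADPH and 100 nM glutathione reductase; NADPH fluorescence (340/450 nm) was read at 0 and 15 min.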

[7] = biological target: Phospholipid hydroperoxide glutathione peroxidase GPX4 (Homo sapiens) (UniProt P36969); assay: Primary qHTS Assay for Inhibitors of Recombinant Selenoprotein Glutathione Peroxidase 4 (GPX4) (AID 1845192); settings: outcome: dose series up to 50 µM unless noted; further: on the % scale 0 is the no-effect control and ±100 the full control effect; nearly all actives have a fitted effect of over 65% in size
Sequence of Phospholipid hydroperoxide glutathione peroxidase GPX4 (Homo sapiens) (P36969 whole entry, looked up): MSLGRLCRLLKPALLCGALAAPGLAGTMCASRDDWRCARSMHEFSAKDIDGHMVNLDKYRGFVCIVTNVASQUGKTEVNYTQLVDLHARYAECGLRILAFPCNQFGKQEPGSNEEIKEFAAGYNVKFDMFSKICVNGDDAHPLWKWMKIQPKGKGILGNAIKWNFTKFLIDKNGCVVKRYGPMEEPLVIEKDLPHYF
How it was run: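 GR-coupled readout: 100 nM GR, 1 mM GSH, 0.5 mM NADPH; NADPH fluorescence (ex 340/em 450 nm) read at t=0 and after 15 min RT. GPX4 200 nM, preincubated 30 min with compound; substrate 0.5 mM CHP.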

[8] = qHTS drug screen for cell cycle checkpoint inhibitors in PARPi-resistant BRCA-mutant ovarian cancer cell lines. (AID 1963452; calls by dose curve); settings: PEO1/OlaR viability, CellTiter-Glo luminescence, 96 h, stronger effect = lower value
How it was run: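 PEO1, PEO4 and PEO1/OlaR ovarian cancer cells, 600 per well, exposed 96 h at 37C to a dilution series. Viability read by CellTiter-Glo luminescence, normalized to DMSO and empty wells; activity summarized as Z-AUC.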

[9] = qHTS profiling for inhibitors of Plasmodium falciparum proliferation (AID 504749);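 further: 0% = DMSO vehicle and full inhibition = artemisinin control; nearly all actives have a fitted effect of over 60% in size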; settings: P. falciparum in erythrocytes, SYBR Green DNA, 72 h, at 28.7 µM (top of the series)
How it was run: (§1)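 Parasite proliferation within erythrocytes, 72 h exposure. Endpoint: SYBR Green I fluorescence after overnight lysis at room temperature. Controls: 0.29 uM artemisinin, DMSO.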

3D7 = assay: as above; settings: P. falciparum in erythrocytes, SYBR Green DNA, 72 h; series mostly up to 28.7 µM
How it was run: as §1

AA1029 = assay: as above; settings: P. falciparum in erythrocytes, SYBR Green DNA, 72 h; series mostly up to 28.7 µM
How it was run: as §1

AS120 = assay: as above; settings: P. falciparum in erythrocytes, SYBR Green DNA, 72 h; series mostly up to 28.7 µM
How it was run: as §1

ATS189 = assay: as above; settings: P. falciparum in erythrocytes, SYBR Green DNA, 72 h; series mostly up to 28.7 µM
How it was run: as §1

ATS95 = assay: as above; settings: P. falciparum in erythrocytes, SYBR Green DNA, 72 h; series mostly up to 28.7 µM
How it was run: as §1

C2A = assay: as above; settings: P. falciparum in erythrocytes, SYBR Green DNA, 72 h; series mostly up to 28.7 µM
How it was run: as §1

CP185 = assay: as above; settings: P. falciparum in erythrocytes, SYBR Green DNA, 72 h; series mostly up to 28.7 µM
How it was run: as §1

CP191 = assay: as above; settings: P. falciparum in erythrocytes, SYBR Green DNA, 72 h; series mostly up to 28.7 µM
How it was run: as §1

CP192 = assay: as above; settings: P. falciparum in erythrocytes, SYBR Green DNA, 72 h; series mostly up to 28.7 µM
How it was run: as §1

CP194 = assay: as above; settings: P. falciparum in erythrocytes, SYBR Green DNA, 72 h; series mostly up to 28.7 µM
How it was run: as §1

CP201 = assay: as above; settings: P. falciparum in erythrocytes, SYBR Green DNA, 72 h; series mostly up to 28.7 µM
How it was run: as §1

CP203 = assay: as above; settings: P. falciparum in erythrocytes, SYBR Green DNA, 72 h; series mostly up to 28.7 µM
How it was run: as §1

CP211 = assay: as above; settings: P. falciparum in erythrocytes, SYBR Green DNA, 72 h; series mostly up to 28.7 µM
How it was run: as §1

CP215 = assay: as above; settings: P. falciparum in erythrocytes, SYBR Green DNA, 72 h; series mostly up to 28.7 µM
How it was run: as §1

CP217 = assay: as above; settings: P. falciparum in erythrocytes, SYBR Green DNA, 72 h; series mostly up to 28.7 µM
How it was run: as §1

CP237 = assay: as above; settings: P. falciparum in erythrocytes, SYBR Green DNA, 72 h; series mostly up to 28.7 µM
How it was run: as §1

CP238 = assay: as above; settings: P. falciparum in erythrocytes, SYBR Green DNA, 72 h; series mostly up to 28.7 µM
How it was run: as §1

CP247 = assay: as above; settings: P. falciparum in erythrocytes, SYBR Green DNA, 72 h; series mostly up to 28.7 µM
How it was run: as §1

CP250 = assay: as above; settings: P. falciparum in erythrocytes, SYBR Green DNA, 72 h; series mostly up to 28.7 µM
How it was run: as §1

C=C1/C(=C\C=C2/CCC[C@]3(C)[C@@H]([C@H](C)CCCC(C)(C)O)CC[C@@H]23)C[C@@H](O)C[C@@H]1O
0.475 and 0.837: Z-AUC ([8]; measured here: PEO1 parental Z-AUC)
0.77 and 1.19: Z-AUC ([8]; measured here: PEO4 Z-AUC)
active: Potency [4] 20.9 µM and 18.6 µM | Potency [5] 16.6 µM
inactive: outcome [1] | Potency [2] | outcome [3] | Potency [6] | Potency [7] | Z-AUC [8] 0.612 and 1.13 | activity, negative = inhibition ([9]; parasite line A) -3.09% | activity, negative = inhibition ([9]; parasite line B) -9.52% | Potency (3D7) | Potency (AA1029) | Potency (AS120) | Potency (ATS189) | Potency (ATS95) | Potency (C2A) | Potency (CP185) | Potency (CP191) | Potency (CP192) | Potency (CP194) | Potency (CP201) | Potency (CP203) | Potency (CP211) | Potency (CP215) | Potency (CP217) | Potency (CP237) | Potency (CP238) | Potency (CP247) | Potency (CP250)
